# System: Staphylococcus aureus
# Test: Antibacterial activity against Staphylococcus aureus MRSA ATCC 43300 (CO-ADD:GP_020); MIC in CAMBH media using NBS plates, by Resazurin F(560/590)
# Assay type: functional
# Conditions: Concentration 20 uM, ASSAY_TEST Inhibition of Bacterial Growth, detection method Resazurin, Fluorescence (ex560/em590), MEDIA CAMHB, plate type 384well, CORNING #3640, time 18 hr
row,SMILES,Inhibition
1,O=C(O)c1ccccc1-c1ccccc1C(=O)Nc1ccc2c(c1)nc(O)c1ccccc12,7.3%
2,COc1cccc(NC(S)=Nc2ccc(O)cc2)c1,-0.11%
3,Cc1cnc2c(N)cc(C)c(C)c2c1,23.12%
4,CC(C)c1ccc(-c2nc3ccccc3s2)cc1,16.1%
5,Cn1ncc2c(Nc3cccc(Cl)c3)nc(Nc3cccc(Cl)c3)nc21,15.88%
6,COc1ccc(C(=S)N2CCN(c3cccc(Cl)c3)CC2)cc1,13.14%
7,CC(C)(C)n1nc(C2CC2)cc1NC(=O)Nc1ccccc1,5.22%
8,c1ccc(-c2nc[nH]c2-c2ccccc2)cc1,15.79%
9,O=C(Nc1ccc(Cl)c(Cl)c1)Nc1ccccc1O,-10.29%
10,Cc1ccc(/N=N\c2c(O)ccc3[nH]nnc23)cc1,-9.42%
11,CCOC(=O)Nc1csnn1,13.65%
12,O=C(O)c1cc(O)ccc1/N=N/c1ccccc1,3.85%
13,COc1cc2c(c(OC)c1O)C(=O)CO2,-11.73%
14,Cc1nc2ccccc2nc1NS(=O)(=O)c1ccc(N)cc1,-35.57%
15,CNC1(C(N)=O)CCNCC1,10.6%
16,Cc1cccc(C(O)C(O)c2cccc(C)n2)n1 (stereo not drawn),7.22%
17,COc1cc(/C=N/N=c2\[nH]c3c(=O)n(C)c(=O)n(C)c3[nH]2)ccc1O,15.24%
18,COc1ccc(/N=N/c2ccc(N)nc2N)cc1,0.3%
19,CCC(CO)Nc1nc2ccc(Cl)cc2c2ccccc12 (stereo not drawn),32.89%
20,CSc1ccc(NC(=O)Nc2cc(C)ccn2)cc1,4.66%

row,SMILES,Inhibition
1,CC1CCC(C(C)C)C(NC(=O)c2ccncc2)C1 (stereo not drawn),7.04%
2,Cc1ccc(C)c(-n2c(-c3ccc(Br)cc3)cs/c2=N\C(=O)c2ccccc2F)c1,15.56%
3,O=C1C(Br)=Cc2cccc3cccc1c23,13.47%
4,Cn1ncc2c(Nc3ccc(Br)cc3)nc(Nc3ccc(Br)cc3)nc21,3.19%
5,NC(=O)c1cc(C(N)=O)nc(Cl)n1,12.7%
6,O=S(=O)(O)c1ccc(/N=N/c2ccccc2)cc1,-3.11%
7,CCOC(=O)Nc1cc2c(c(N)n1)N=C(c1ccccc1)CN2,13.64%
8,Cc1nc2ccc(Cl)cn2c1[N+](=O)[O-],1.58%
9,CC(C)(C)c1ccc(C(=O)Nc2ccc(S(N)(=O)=O)cc2)cc1,29.14%
10,O=C(O)c1cnn2c(S)ncnc12,16.65%
11,c1ccc(-c2nnc3oc(-c4cccs4)nn23)cc1,-2.52%
12,Clc1ccccc1-c1nc(-c2ccncc2)no1 [PIFEXOLE],2.18%
13,COC1OC(O)C(NC(=O)C(F)(F)F)CC1O (stereo not drawn),15.69%
14,C=CCNC(=O)C1COc2ccccc2O1 (stereo not drawn),-8.47%
15,Cn1c(=O)c2c(nc(Cc3ccc(N)cc3)n2C)n(C)c1=O,12.3%
16,CSc1nc(C)cc(S)n1,0.72%
17,O=C(OCC(O)COC(=O)c1cccnc1)c1cccnc1,6.08%
18,CN1CCN(C(=O)Nc2ccc([N+](=O)[O-])cc2)CC1,7.33%
19,CCCc1cc(=O)oc2c3c(c4c(c12)OC(C)(C)C=C4)OC(C)[C@H](C)[C@@H]3O (stereo partly drawn),12.64%

# System: Acinetobacter baumannii
# Test: Antibacterial activity against Acinetobacter baumannii ATCC 19606 (CO-ADD:GN_034); MIC in CAMBH media using NBS plates, by Resazurin F(560/590)
# Assay type: functional
# Conditions: Concentration 20 uM, ASSAY_TEST Inhibition of Bacterial Growth, detection method Resazurin, Fluorescence (ex560/em590), MEDIA CAMHB, plate type 384well, CORNING #3640, time 18 hr
row,SMILES,Inhibition
1,O=C(O)c1ccccc1-c1ccccc1C(=O)Nc1ccc2c(c1)nc(O)c1ccccc12,-9.28%
2,COc1cccc(NC(S)=Nc2ccc(O)cc2)c1,-11.24%
3,Cc1cnc2c(N)cc(C)c(C)c2c1,-5.88%
4,CC(C)c1ccc(-c2nc3ccccc3s2)cc1,2.02%
5,Cn1ncc2c(Nc3cccc(Cl)c3)nc(Nc3cccc(Cl)c3)nc21,-2.31%
6,COc1ccc(C(=S)N2CCN(c3cccc(Cl)c3)CC2)cc1,2%
7,CC(C)(C)n1nc(C2CC2)cc1NC(=O)Nc1ccccc1,-11.36%
8,c1ccc(-c2nc[nH]c2-c2ccccc2)cc1,-13.75%
9,O=C(Nc1ccc(Cl)c(Cl)c1)Nc1ccccc1O,0.1%
10,Cc1ccc(/N=N\c2c(O)ccc3[nH]nnc23)cc1,-9.08%
11,CCOC(=O)Nc1csnn1,-5.72%
12,O=C(O)c1cc(O)ccc1/N=N/c1ccccc1,-9.66%
13,COc1cc2c(c(OC)c1O)C(=O)CO2,-8.29%
14,Cc1nc2ccccc2nc1NS(=O)(=O)c1ccc(N)cc1,-9.78%
15,CNC1(C(N)=O)CCNCC1,-11.41%
16,Cc1cccc(C(O)C(O)c2cccc(C)n2)n1 (stereo not drawn),-14.61%
17,COc1cc(/C=N/N=c2\[nH]c3c(=O)n(C)c(=O)n(C)c3[nH]2)ccc1O,-6.89%
18,COc1ccc(/N=N/c2ccc(N)nc2N)cc1,-8.88%
19,CCC(CO)Nc1nc2ccc(Cl)cc2c2ccccc12 (stereo not drawn),5.43%
20,CSc1ccc(NC(=O)Nc2cc(C)ccn2)cc1,-16.85%

row,SMILES,Inhibition
1,CC1CCC(C(C)C)C(NC(=O)c2ccncc2)C1 (stereo not drawn),-17.65%
2,Cc1ccc(C)c(-n2c(-c3ccc(Br)cc3)cs/c2=N\C(=O)c2ccccc2F)c1,-6.11%
3,O=C1C(Br)=Cc2cccc3cccc1c23,-14.96%
4,Cn1ncc2c(Nc3ccc(Br)cc3)nc(Nc3ccc(Br)cc3)nc21,-7.92%
5,NC(=O)c1cc(C(N)=O)nc(Cl)n1,0.04%
6,O=S(=O)(O)c1ccc(/N=N/c2ccccc2)cc1,7.18%
7,CCOC(=O)Nc1cc2c(c(N)n1)N=C(c1ccccc1)CN2,2.33%
8,Cc1nc2ccc(Cl)cn2c1[N+](=O)[O-],13.48%
9,CC(C)(C)c1ccc(C(=O)Nc2ccc(S(N)(=O)=O)cc2)cc1,5.57%
10,O=C(O)c1cnn2c(S)ncnc12,-14.23%
11,c1ccc(-c2nnc3oc(-c4cccs4)nn23)cc1,-16.04%
12,Clc1ccccc1-c1nc(-c2ccncc2)no1 [PIFEXOLE],-11.63%
13,COC1OC(O)C(NC(=O)C(F)(F)F)CC1O (stereo not drawn),9.13%
14,C=CCNC(=O)C1COc2ccccc2O1 (stereo not drawn),-14.67%
15,Cn1c(=O)c2c(nc(Cc3ccc(N)cc3)n2C)n(C)c1=O,8.51%
16,CSc1nc(C)cc(S)n1,-7.16%
17,O=C(OCC(O)COC(=O)c1cccnc1)c1cccnc1,10.73%
18,CN1CCN(C(=O)Nc2ccc([N+](=O)[O-])cc2)CC1,6.21%
19,CCCc1cc(=O)oc2c3c(c4c(c12)OC(C)(C)C=C4)OC(C)[C@H](C)[C@@H]3O (stereo partly drawn),-5.36%

# Reference: ChEMBL document CHEMBL4296182, “CO-ADD screening of NIH NCI Diversity Set V”
